# Measured values from PubChem BioAssay (NCI).
# The panel holds about 79,000 compounds, 15% with a hit somewhere; the sample as a whole holds those more often. A number with no mark means an inactive call. Calls of active or inactive are those of the source. Cut-off read from the data, not from the text of the source: active = growth inhibition above about 70%; inactive = the rest.
# Key:
# [1] = NCI Yeast Anticancer Drug Screen. Data for the rad50 strain (AID 155);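 note: 0% = growth of vehicle-only cultures of the same strain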; conditions: S. cerevisiae rad50 strain growth inhibition; at 50.0 µM; hits give high values
# Method in brief: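 Cells are treated with compound, grown, and their growth is then scored against vehicle-only cultures of the same repair-deficient yeast strain.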
# [2] = NCI Yeast Anticancer Drug Screen. Data for the mec2-1 strain (AID 157); conditions: S. cerevisiae mec2-1 strain, at 50.0 µM, hits give high values
# Method in brief: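 mec2-1 yeast strain, carrying an alteration in DNA damage repair or cell cycle control, was exposed to compounds; growth inhibition was measured relative to vehicle-treated controls.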
# [3] = NCI Yeast Anticancer Drug Screen. Data for the sgs1 mgt1 strain (AID 161);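 note: 0% = growth of cultures given vehicle only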; conditions: S. cerevisiae sgs1 mgt1 strain, at 50.0 µM, hits give high values
# Method in brief: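 Growth of a repair-deficient yeast mutant was monitored after compound treatment and expressed as inhibition relative to vehicle-treated cultures.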
# [4] = NCI Yeast Anticancer Drug Screen. Data for the cln2 rad14 strain (AID 165);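 note: 0% = growth equal to vehicle treated cultures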; conditions: S. cerevisiae cln2 rad14 strain, at 50.0 µM, hits give high values
# Method in brief: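 Yeast carrying cln2 and rad14 alterations (cell cycle control and DNA damage repair) were exposed to compounds. Growth inhibition was measured against vehicle-treated controls.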
# [5] = NCI Yeast Anticancer Drug Screen. Data for the bub3 strain (AID 167); conditions: S. cerevisiae bub3 mutant strain, at 50.0 µM, hits give high values
# Method in brief: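 Part of a panel of yeast mutants defective in DNA damage repair or cell cycle regulation. Each strain is grown with compound, and inhibition is calculated relative to solvent-treated cultures.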
# [6] = NCI Yeast Anticancer Drug Screen. Data for the mlh1 rad18 strain (AID 175); conditions: S. cerevisiae mlh1 rad18 strain growth inhibition; at 50.0 µM; hits give high values
# Method in brief: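 Growth inhibition of the yeast strain was measured after compound exposure and expressed relative to vehicle-treated controls. The strain carries defined defects in DNA damage repair.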
Structure (SMILES),growth inhibition [1],growth inhibition [2],growth inhibition [3],growth inhibition [4],growth inhibition [5],growth inhibition [6]
C[N+]1(C)C2CCC1CC(OC(=O)C(CO)c1ccccc1)C2 (centres undefined),18.7%,-21.6%,-6%,-28.4%,-51.5%,-5.95%
CN1CCCC(C(=O)c2ccccc2)C1 (centres undefined),0.45%,-5.1%,-0.3%,-18.9%,-4.95%,3.75%
C[N+]12CCC34C5=CC(=O)C(=O)C=C5[N+]5(C)C(=O)CC6OCC=C(C1)C(CC32)C6C45 (centres undefined),-2%,-22.1%,4.65%,10.9%,11.7%,0.7%
C=C(Br)C[N+]12CN3CN(CN(C3)C1)C2,-2%,-6.55%,2.15%,-6.95%,2.7%,-17.2%
O=P1(N2CCCCC2)OCC2(CO1)COP(=O)(N1CCCCC1)OC2 (centres undefined),-7.15%,-0.6%,0.1%,-7.55%,-1.65%,3.2%
CCOC(OCC)c1ccccc1.[C-]#[O+].[C-]#[O+].[C-]#[O+].[Cr],25.1%,21.4%,33%,13.9%,32.7%,8.8%
Cc1cc(N(CCCl)CCCl)ccc1C1N(Cc2ccc(N(CCCl)CCCl)cc2)CCCN1Cc1ccc(N(CCCl)CCCl)cc1,0.8%,7.8%,-6.2%,-5.1%,-1.35%,25%
O[C@H]1[C@H](O)[C@@H](O)CN2CC[C@H](O)[C@H]12,-25.9%,-24.1%,-18.1%,-4.1%,-9.05%,-24.6%
O=C(O)C(Cl)C(=O)O,-4.4%,-7.8%,9%,-26.4%,-0.35%,-13.9%
Oc1cc(Cl)ccc1Cl,98.2% (active),99% (active),98.6% (active),96.5% (active),99% (active),98.8% (active)
NC1=NC(N)=N1,1.95%,16.6%,-6.2%,-1.25%,14.2%,-13.2%
COC(=O)c1c(C(=O)OC)c1=[N+]=[N-],5.2%,-5.35%,-0.95%,-10.8%,-0.15%,6%
Cc1nc2cccc(F)c2c(=O)n1-c1nnc(C(F)(F)F)s1,16.9%,8.8%,16.5%,10.8%,-6.4%,15.5%
CCCCCCCCCSCP(=O)(OCC)OCC,99.5% (active),99.8% (active),99.7% (active),98.9% (active),99.5% (active),99.7% (active)
Cc1cc(O)c2c(c1)OC(C)(C)C1=C2CC(C)CC1 (centres undefined),-6.4%,10.8%,-1.05%,-52.8%,-16.1%,-21.9%
S=C([SH2+])[SH2+].S=C([SH2+])[SH2+].[Pt+2].c1ccc(C[P+](c2ccccc2)(c2ccccc2)c2ccccc2)cc1,44.7%,3.45%,36.2%,-16.6%,3.6%,-0.1%
C[N+](C)(Cc1ccccc1[N+](=O)[O-])c1ccc(N(CCCl)CCCl)cc1,-7.8%,-8.15%,-4.2%,-16.7%,-22.3%,12.6%
O=C(O)C(CSC(c1ccccc1)(c1ccccc1)c1ccccc1)N1C(=O)c2ccccc2C1=O (centres undefined),98.8% (active),99.2% (active),99.3% (active),96.8% (active),98.8% (active),99% (active)
Nc1cccc(SC2CC(=O)N(c3ccc(Cl)cc3C(=O)c3ccccc3)C2=O)c1 (centres undefined),16.6%,-4.6%,34.2%,26.4%,19.9%,22.9%
